Screens deposited in PubChem by Broad Institute.
This excerpt belongs to a sample that is enriched for hits.
Tgondii IFNg = T. gondii growth inhibition with IFN-gamma, primary screen, cell-based; Toxoplasma gondii growth in IFN-gamma-treated host cells; stronger effect = lower value; AID 1259416, 2018; 69,000 tested, 3.8% active; activity change, negative = inhibition, % (concentration not given with the values); in the data active means activity change below about -70%, passing the limit was not always enough;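 further: host cells are HeLa cells infected with Toxoplasma gondii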
Numbers stand for hits; - = inactive; ! = not active in a repeat.

SMILES	Tgondii IFNg
Cc1ccc(C(=O)Nc2c(C(=O)N3CCCC3)[nH]c3ccc(C)cc23)cc1	-
Cc1ccc(S(=O)(=O)N2CCC3(CC2)Nc2ccc(C)c(C)c2-n2cccc23)cc1C	-
COc1ccc(C(=O)CCC(=O)N2CCC(Cc3nncn3C)CC2)cc1	-
CCNC(=O)c1noc(-c2cc(C(C)C)c(O)cc2O)c1-c1ccc(CN2CCOCC2)cc1	-88.4
Cc1ccc(C)c(NC(=O)c2nnn(Cc3nc(-c4ccc(OC(C)C)cc4)oc3C)c2C)c1	-
Cc1cccnc1CN1CCN(Cc2nn(C)c3cccc(Cl)c23)CC1	-
COC(=O)c1c(NCc2ccccc2Br)c2cc(F)ccc2[nH]c1=O	-
CCc1nc(-c2c(-c3ccccc3)ncn2CCCO)c(C)[nH]1	-
Cn1cnc(S(=O)(=O)N2CCCN(C(=O)OC(C)(C)C)CC2)c1	-
COCCO[C@H]1CCN(C(=O)N2CCOCC2)[C@H]1Cc1ccccc1	-
COc1ccc(-c2nc3c(s2)CN(S(=O)(=O)c2cc(OC)ccc2OC)CC3)cc1	-120
CCCCOc1ccc(CNC(=O)Cn2ncc3c(N4CCN(c5ccccc5)CC4)ncnc32)cc1	-
CCCc1cc(=O)n2[nH]c(C(F)(F)F)c(-c3ccc(OC)cc3)c2n1	-
O=C1C2CCCCC2C(=O)N1c1ccc(OS(=O)(=O)c2ccccc2)cc1 (configuration not stated)	-
Oc1cc(-c2csc3ccccc23)cc2c1OCCN(CCn1cncn1)C2	-
O=C(c1ccc2c(c1)OCO2)N1CC[C@@H]2[C@H](CO)Nc3ccc(C#Cc4ccccc4)cc3[C@@H]21	-
CC1CC(N(C(=O)c2ccco2)c2ccccc2)c2ccccc2N1C(=O)c1ccco1 (configuration not stated)	-
N#Cc1c(-c2ccccc2)cc(-c2ccccc2)nc1SCc1nnc(-c2ccccc2)o1	-100
Cc1cc(C)n(Cc2nc(-c3ccc(NC(=O)c4ccc(F)cc4Cl)cc3)oc2C)n1	-
CS(=O)(=O)c1ccc(C(=O)Nc2ccccc2)cc1	-
Cc1ccc2c(n1)N(CC1CC1)CCN(C(=O)C1CCOCC1)C2	-
O=C1c2cccc(O)c2C(=O)c2c(O)cc(CO)cc21	-
O=C(c1ccn[nH]1)N1CCCC2(CC(Oc3cccnc3)CO2)C1 (configuration not stated)	-95
CC(C)CN1C(=O)CCc2cc(NC(=O)C3CCCCC3)ccc21	-
c1cncc(-c2[nH]c3ncccc3c2CN2CCSCC2)c1	-
SMILES	Tgondii IFNg
O=C(Nc1cc(Cl)ccc1O)c1ccccc1CN1CCOCC1	-
COc1ccccc1CN1CCc2nc(SCc3nc(-c4ccc(C)cc4)oc3C)[nH]c(=O)c2C1	-
Cc1ccc(C)c(-n2c(C)cn3c4c(=O)n(CCN5CCOCC5)c(=O)n(C)c4nc23)c1	-76
CC(NCCC(c1ccccc1)c1ccccc1)c1ccccc1 (configuration not stated)	-82!
CCS(=O)(=O)N1CCC2(CC1)OC(=O)C(C)=C2C(=O)NCCN1CCCCCC1	-
CN(Cc1ccccc1)C1CCN(Cc2ccsc2)C(C(=O)O)C1 (configuration not stated)	-
Cc1nc(C)c(CC(=O)Nc2ncc(Cc3ccc(F)cc3)s2)s1	-80.0
COc1ccccc1-c1noc(C2CCCN2C(=O)Cc2c[nH]c3ccccc23)n1 (configuration not stated)	-
CO[C@H]1CN(C)C(=O)c2cc(NC(=O)C3CC3)ccc2OC[C@H](C)N(Cc2cc(F)ccc2F)C[C@@H]1C	-72
COc1ccccc1-c1nc(Cc2noc(-c3ccccc3)n2)c(C)o1	-
Cc1ccc(-c2cc(-c3ccccc3)nc(-n3nc(C)cc3C)n2)cc1	-104
O=C(NC(=O)c1ccccc1O)c1ccoc1	-84
Cc1ccccc1OCC(=O)NCCc1sc(-c2ccc(Cl)cc2)nc1C	-
CC(C)NC(=O)N1CCC2(CCC(=O)N2CCN2CCCC2)CC1	-
COc1cc(OC)c(NC(=O)NCc2ccccc2)cc1NC(C)=O	-
O=C(O)c1c2ccccc2nc2ccccc12	-75
C=CCO[C@H]1CN(C(=O)c2cc(C)nn2CC)[C@H]2CCCO[C@@H]12	-
NC(=O)C1CCCc2c1[nH]c1ccc(Cl)cc21 (configuration not stated)	-
NCC1Cc2cc(-c3ccc(Cn4ccnc4)cc3)cc(F)c2O1 (configuration not stated)	-
Cc1cc(C)n(Cc2nc(-c3ccc(NC(=O)/C=C/c4ccccc4)cc3)oc2C)n1	-
CCCNC(=O)N(C)C[C@H]1Oc2cc(C#C[C@H](C)O)ccc2S(=O)(=O)N([C@@H](C)CO)C[C@@H]1C	-
Cc1nc(-c2ccc(F)cc2)sc1CCNC(=O)c1cccc(F)c1	-
CS(=O)(=O)N1Cc2ccccc2C2(CCN(C3CCOCC3)CC2)C1	-
Cc1occc1C(=O)N1CCn2c(Cn3cncn3)cnc2C1	-
Oc1ccc(-c2cccc3c2CCNC3)cc1-c1ccno1	-
SMILES	Tgondii IFNg
Cc1ccc(F)cc1NC(=O)c1c(O)c2cccnc2n(-c2cccc(F)c2)c1=O	-
COc1ccc2c(c1)NC1(CCN(C(=O)c3ccc(F)cc3)CC1)c1cccn1-2	-
C[C@H](CO)N1C[C@H](C)[C@H](CN(C)Cc2ccc(F)cc2)Oc2cc(C#CC(C)(C)O)ccc2S1(=O)=O	-
COc1cccc(CNc2nc(-c3nnc(-c4cccc(Cl)c4)o3)nc3ccccc23)c1	-86
COc1ccccc1CN1CCC2(CC1)CC(NS(C)(=O)=O)CCO2 (configuration not stated)	-
CCOC(=O)C1CCN(C(=O)c2cc3cccnc3n(Cc3ccccc3)c2=O)CC1	-
CCc1ccc(NC(=O)NCC(c2cccnc2)c2cn(C)c3ccccc23)cc1 (configuration not stated)	-
COc1ccccc1C(=O)NCCc1sc(-c2ccc(Cl)cc2)nc1C	-107
COc1ccc(-c2cccc(OC(C)C(N)=O)c2)c2cccnc12 (configuration not stated)	-
O=C(c1ccccc1)N1CCN(C(=O)c2ccccc2)CC1	-
COc1ccc(-c2nc(C)c(CCNC(=O)C(=O)Nc3cccc(C)c3C)s2)cc1	-
CCN1c2cc(C)ccc2-n2cccc2C12CCN(C(=O)NCC(=O)OC)CC2	-
CN(C)CCCN1c2ccccc2Sc2ccc(Cl)cc21	-81!
CN1C(=O)C2(NCCc3c2[nH]c2ccc(Cl)cc32)c2cc(Br)ccc21 (configuration not stated)	-
COc1ccc(-c2cn(Cc3nc(C)c4c(n3)CCCC4)nn2)cc1OC	-
O=C(NC(=S)N1CCOCC1)c1ccccc1	-
Cc1nc(CNC(=O)C(C)Oc2ccccc2F)no1 (configuration not stated)	-
COc1ccc(C2CCCN2C(=O)C2CCCN(c3ccccn3)C2)cc1OC (configuration not stated)	-
O=C(Oc1cccc2cccnc12)c1ccccc1	-
COc1cccc(-c2nc3c(s2)N(C(C)C)C(C(=O)N2CCC(O)CC2)C3)c1 (configuration not stated)	-
CCOc1ccccc1NC(=O)c1c(O)c2cccnc2n(-c2cccc(F)c2)c1=O	-
O=C(Cn1c(SCC(=O)N2CCc3ccccc3C2)nc2ccccc21)NC1CCCC1	-
CC(C)c1ccc2c(c1)CCC1C(C)(C(=O)O)CCCC21C (configuration not stated)	-
CCN1c2cc(C)ccc2-n2cccc2C12CCN(S(=O)(=O)c1c(C)cc(C)cc1C)CC2	-118
CN(C)C(=O)[C@H]1C[C@@H]2CCN(S(C)(=O)=O)C[C@H]2O1	-
